# Data published in PubChem BioAssay (NCATS).
# Several values for one entry are separate records, joined by “and”; a condition that tells them apart may be missing. Identical values can stand only once. Records with an inconclusive call do not appear. Where a call stands in place of a potency, no number is given. Activity calls are given as the source filed them. The call rests on the fitted dose curve; in most records, active means well fitted cell-killing curve with a large enough effect; inconclusive means small, poorly fitted or top-dose-only effect, or effect the other way; inactive means no such curve, though single readings can be large or run the other way.
# Assay: Viability qHTS for spleen associated tyrosine kinase inhibitor (SYKi) naive MV4-11 cells (AID 1963823); further: nearly all actives have a fitted effect of over 40% in size
# Conditions: MV4-11 AML viability, CellTiter-Glo luminescence, 72 h; series mostly up to 45 µM
# Excerpt: Department of Medicine, Hematology/Oncology
# University Hospital Frankfurt, Germany.
# Trials have shown promising clinical activity of the selective SYK inhibitor entospletinib in patients with high expressing HOXA9/MEIS1 acute leukemias. As the development of resistance mechanisms is a common problem in the use of targeted drugs, we performed a chemical library screen to identify drug sensitivities in SYK inhibitor resistant AML cells. […] Glucocorticoids are potent immunosuppressants which work in part by inhibiting the transcription of cytokine genes.
# Described herein is a viability screen to look for activity in the SYK inhibitor naive cell line against four NCATS compound libraries (MIPE 5.0, NPC, NPACT, and Kinase) totaling 11372 compounds. Active hits were reacquired for confirmation and further secondary assay testing.
# SEQUENCE No. (e.g., 1, 2, 3, etc.); […] (e.g., Cells, Incubation, Reagent, etc.); VALUE; DESCRIPTION.
# 1; Media; 2uL; white, solid-bottom Corning assay plate.
# 2; Compounds; 23nL; Echo acoustic dispenser.
# 3; Cell; 5uL; 500 cells per well.
# 4: Incubation; 72hr; 37 C, 5% CO2, 95% humidity.
# 5; Reagent; 3uL; CellTiter-Glo reagent (Promega).
# 6; Incubation; 10min; room temperature.
# 7; Detection; Luminescence; ViewLux plate reader (PerkinElmer).
# NOTES (numbers refer to Sequence numbers above
# 1. Quantitative high-throughput screening (qHTS) of small molecule compounds was conducted on naive SYKi MV4-11 cell line.
# 2. Twenty-three nanoliter of small molecule compounds were added to each assay plates using the Echo acoustic dispenser (Beckman Coulter).
# 3. Cells were seeded into the assay plates at a final density of 500 cells in 5uL of media per well using the Multi-drop Combi dispenser.
# 4. Plates were covered with stainless steel gasketed lids and incubated for 72 hours at standard cell culture conditions.
# 5. Viability was assessed by adding 3uL of CellTiter-Glo detection reagent (Promega).
# 6. Plates were covered with gasket lids and incubated for 10 minutes at room temperature.
# 7. Luminescence was measured on a ViewLux plate reader (PerkinElmer).
# Potency means the concentration at half of the fitted maximal effect.
row,SMILES,Potency
1,CNC(=O)N1N=C(c2ccc(N)cc2)c2cc3c(cc2CC1C)OCO3 (stereo not given),1.84 µM (active)
2,COC1=CC(=O)O[C@@H](CCc2ccccc2)C1,inactive
3,CCCN(CCC)c1c([N+](=O)[O-])cc(S(N)(=O)=O)cc1[N+](=O)[O-],21.7 µM (active)
4,CC1=C(O)C(=O)C=C2C1=CC=C1[C@@]2(C)CC[C@@]2(C)[C@@H]3C[C@](C)(C(=O)O)CC[C@]3(C)CC[C@]12C,0.59 µM (active)
5,C[C@H]1O[C@@H](n2cnc3c(N)ncnc32)C[C@@H]1O,inactive
6,c1ccc2c(c1)Nc1ccccc1S2,inactive
7,CCCCCCCCCC(=O)O[C@H]1CC[C@H]2[C@@H]3CCC4=CC(=O)CC[C@@H]4[C@H]3CC[C@]12C,inactive
8,CCOC(=O)NC(C)(C)Cc1ccc(Cl)cc1,inactive
9,CC(C)NC(C)C,inactive
10,CN1CCN(c2ccc([N+](=O)[O-])c3no[n+]([O-])c23)CC1,8.33 µM (active)
11,[N-]=[N+]=CC(=O)OC[C@H](N)C(=O)O,inactive
12,CCOc1ccccc1-n1c(C(C)N2CCN(C(=O)COc3ccc(Cl)cc3)CC2)nc2ccccc2c1=O (stereo not given),920 nM (active) and 742 nM (active)
13,COc1cc(C(=O)O[C@H]2[C@@H]3C=CO[C@@H](O[C@@H]4O[C@H](CO)[C@@H](O)[C@H](O)[C@H]4O)[C@@H]3[C@@]3(CO)O[C@@H]23)ccc1O,inactive
14,C=C(CO)[C@@]12O[C@@H]1[C@@]1(C)C(=CC2=O)CC[C@@H](O)[C@@H]1C,8.2 µM (active)
15,CC(C)(O)C(Cl)(Cl)Cl,inactive
16,C#C[C@]1(O)C=C[C@H]2[C@@H]3CCC4=CC(=O)CC[C@@H]4[C@H]3CC[C@@]21CC,inactive
17,CN1CCCC1CCOC(c1cc2nccc(C(=O)O)c2[nH]1)c1ccccc1Cl (stereo not given),inactive
18,CC1N=C(N)OC1c1ccccc1 (stereo not given),inactive
19,C#C[C@]1(O)CC[C@H]2[C@@H]3CC[C@H]4Cc5nc6nc7ccccc7n6cc5C[C@]4(C)[C@H]3CC[C@@]21C,9.2 µM (active)
20,CN1CN(c2ccccc2)C2(CCN(CCCC(=O)c3ccc(F)cc3)CC2)C1=O,inactive

row,SMILES,Potency
1,COC(=O)C12C(=O)C(C)(O)C(=O)C1(C)C(C)=CC1C34CCC(OC3=O)C(C)(CO)C4CCC12C (stereo not given),inactive
2,CC(C)(N)Cc1ccc(Cl)cc1,inactive
3,CC[C@H]1C2CC3[C@@H]4N(C)c5ccccc5[C@]45C[C@@H]([C@H]2[C@H]5O)N3[C@@H]1O,inactive
4,NN=C(N)N,inactive
5,CNC(C)(C)Cc1ccccc1,inactive
6,Clc1cccc(SC2CCNCC2)n1,inactive
7,CC(C)(C)NC[C@H](O)c1ccc(O)cc1Cl,inactive
8,CC[C@H](C)[C@@H]([C@@H](CC(=O)N1CCC[C@H]1[C@H](OC)[C@@H](C)C(=O)N[C@@H](Cc1ccccc1)c1nccs1)OC)N(C)C(=O)[C@@H](NC(=O)C(C)(C)N)C(C)C,inactive
9,CC(C)=CC1C(C(=O)OCc2cccc(Oc3ccccc3)c2)C1(C)C (stereo not given),inactive
10,CC(=O)OC12C(O)C(C)C3(O)C4C=C(C)C(=O)C4CC(CO)=CC3C1C2(C)C (stereo not given),inactive
11,CCOC(=O)CC(SP(=S)(OC)OC)C(=O)OCC (stereo not given),inactive
12,CNC(=O)Oc1cccc2ccccc12,inactive
13,CCN1CC2(COC)C3[C@@H](OC)C4C1C3(C1C[C@]3(O)[C@H](OC(=O)c5ccccc5)C1[C@]4(OC(C)=O)[C@@H](O)[C@@H]3OC)[C@H](OC)C[C@H]2O (stereo not given in full),inactive
14,FC(F)(F)c1cccc(C2=CCN(CCc3ccc4ccccc4c3)CC2)c1,inactive
15,Cc1nc2ccccc2c(=O)n1-c1ccccc1Cl,inactive
16,O=S(=O)(F)Cc1ccccc1,inactive
17,C1CN2CCC1CC2,inactive
18,CCc1ccc(C2CCNCC2)cc1,inactive
19,COC1CC(OC2CCC3(C=O)C(CCC4C3CCC3(C)C(C5=CC(=O)OC5)CCC43O)C2)OC(C)C1OC1OC(CO)C(O)C(O)C1O (stereo not given),0.0862 µM (active)
20,C=C(C)[C@@]12O[C@@H]1[C@@]1(C)C(=CC2=O)CC[C@@H](OC(C)=O)[C@@H]1C,2.31 µM (active)
